Screens as filed in PubChem.
Compounds with a hit are over-represented: about 3.7% of the library has one in this group of screens.
AF4-AF9 inh – inhibitors of human MLL-AF4/AF9 interaction; AlphaScreen, biotin-AF4 peptide binding to FLAG-AF9; P42568; 350,000 tested, 0.47% active; inhibition, % at 10 µM;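 active = every replicate reaching a set inhibition limit, whatever the replicate mean, cut at about 25% in these data; inconclusive = mean inhibition reaches that limit but some replicates miss it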;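 also: 0% = plate neutral control median and 100% = total signal loss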
Target sequence (P42568 whole entry, looked up): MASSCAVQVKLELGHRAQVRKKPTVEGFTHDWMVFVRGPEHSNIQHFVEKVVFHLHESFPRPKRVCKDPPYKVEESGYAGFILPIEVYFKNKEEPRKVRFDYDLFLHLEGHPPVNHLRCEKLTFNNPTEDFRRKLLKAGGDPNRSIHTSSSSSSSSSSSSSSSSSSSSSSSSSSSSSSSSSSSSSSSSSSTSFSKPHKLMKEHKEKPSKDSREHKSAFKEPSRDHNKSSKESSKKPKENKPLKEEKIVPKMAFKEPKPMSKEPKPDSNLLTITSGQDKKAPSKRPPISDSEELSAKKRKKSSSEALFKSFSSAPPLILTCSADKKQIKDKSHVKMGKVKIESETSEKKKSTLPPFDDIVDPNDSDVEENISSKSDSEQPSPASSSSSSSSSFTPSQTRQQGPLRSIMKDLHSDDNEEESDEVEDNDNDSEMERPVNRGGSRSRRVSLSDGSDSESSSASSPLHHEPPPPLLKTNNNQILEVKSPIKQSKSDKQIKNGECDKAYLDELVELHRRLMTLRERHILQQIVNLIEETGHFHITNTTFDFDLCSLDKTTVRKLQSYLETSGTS
Wnt act – Wnt/beta-catenin pathway activation | Wnt/beta-catenin reporter cell assay, activator, plate reader | activation, % at 9.35 µM | 300,000 tested, 1.2% active | AID 743398; in the data active = activation above about 30%, passing the limit was not always enough; inconclusive = no clear call, values can overlap the other calls;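 also: 0% = neutral control wells and 100% = positive control wells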
rRNA inh HTS – inhibitors of bacterial rRNA selective over humanized ribosomes; E. coli WT GFP vs humanized-ribosome RFP mutants, fluorescence, 24 h; active compounds read low; DMSO median 0, no signal -100; GFP signal change (wild-type ribosome), % (no concentration beside the values); 350,000 tested, 1.6% active;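 active = significant combined selectivity score with lowered wild-type GFP, culture density cut under 30%, mutant RFP and density less affected; inactive = any of these conditions unmet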
MITF TRPM1 HTS – increases MITF-driven TRPM1 promoter luciferase signal; SK-MEL-5 TRPM1-promoter luciferase, 24 h; % of positive control, neutral wells = 0; activation, % at 12.5 µM; 300,000 tested, 0.75% active;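 active = mean activation of at least 80% with every replicate also reaching 80%; inconclusive = mean reaches 80% but some replicate falls short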;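 also: 0% = neutral control wells and 100% = parthenolide positive control wells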
esBAF inh – blocks esBAF chromatin remodeling in mouse ES cells; reporter increase, % at 12.5 µM; Bmi1-luciferase knock-in reporter, 24 h; 100% = twice the neutral-well signal; 350,000 tested, 2% active; in the data active = activation above about 40%; inconclusive = no clear call, values can overlap the other calls;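 also: 0% = median of the plate's neutral control wells and 100% = double that signal; a rise in the Bmi1 reporter signal indicates esBAF inhibition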
Starred values were filed as active, the others as inactive; ? = inconclusive; . = not tested or not shown.

SMILES	AF4-AF9 inh	Wnt act	rRNA inh HTS	MITF TRPM1 HTS	esBAF inh
O=C(NNC(=S)Nc1ccc(Br)cc1)c1ccccc1	-1	9	-47	23	34
Cc1cccc(Cc2cnc(NC(=O)c3ccc(C)o3)s2)c1	.	51*	.	88*	.
CCCc1cc(=O)oc2c(CNc3ccc(OCC)cc3)c(O)ccc12	-2	0	14	-5	7
Cc1ccc(S(=O)(=O)/N=C(/Nc2ccccc2C)c2ccccc2)cc1	2	0	-23*	-2	2
Cc1ccc(C2C(C#N)=C3N=C(N)c4ccccc4N3C3=C2C(=O)CCC3)cc1 (stereo not given)	10	?	-31	1	.
Cn1cc(Cl)c(/C(N)=N/OC(=O)c2ccccc2C(F)(F)F)n1	2	20	-2	76	51*
Cc1ccc(S(=O)(=O)CC(=O)c2ccccc2)cc1	.	.	.	15	.
CCC(=O)Nc1ccc(C(=O)CSc2nnc(-c3ccc(NS(C)(=O)=O)cc3)n2C)cc1OC	.	-5	.	15	.
Cc1ccc(OCc2cc(C(=O)N3CCN(C4CCCC4)CC3)no2)cc1C	1	6	5	12	8
COc1ccc(NC(=O)C#Cc2ccccc2)cc1OC	4	1	-10	.	5
C/C(=N/NC(=O)c1ccccn1)c1c[nH]c2ccccc12	1	12	-7	52	55*
COc1ccc2nc3ccccc3nc2c1	2	-2	.	93*	42*
CC(C)[C@H](NC(=O)OCc1ccccc1)C(=O)OCC(=O)c1ccccc1	-3	35*	-1	?	-11
O=C(NCc1ccccc1F)C1CCC(=O)N(Cc2ccc(Cl)cc2)C1 (stereo not given)	-3	-3	-1	1	4
Nc1ncnc2c1ncn2[C@@H]1O[C@H](C(=O)N2CCCN(Cc3cccs3)CC2)[C@@H](O)[C@H]1O	0	-1	14	.	-4
CC(=C/c1ccccc1)/C=N/N1CCN(Cc2ccc(C)cc2)CC1	3	2	-25*	.	.
O=C(N=C1N=C2C=CC(Br)=CN2Cc2ccccc21)c1ccc([N+](=O)[O-])cc1[N+](=O)[O-]	15	56*	5	39	.
O=S(=O)(Nc1cccc2ccccc12)c1cccc2nonc12	2	5	-27*	.	.
Nc1ccc2c(c1)C(=O)c1ccccc1C2=O	-1	40*	-1	104*	69*
O=C(O)c1cc([N+](=O)[O-])ccc1NCCc1ccccc1	-1	1	-42*	-6	.
CC(C)NC(=O)C1(C)CN(S(C)(=O)=O)CC(=O)N1CCCn1ccnc1 (stereo not given)	.	1	.	.	.
Cc1cccc(-c2noc(Cc3ccccc3)n2)c1	.	19	.	?	103*
c1ccc(CSc2ncnc3ccccc23)cc1	-22	3	-53	38	12
COc1cccc(NC(=O)N2[C@@H](CO)[C@H](c3ccccc3)[C@@H]2CNC(C)C)c1	2	.	6	.	-5
CCCc1ccc(-c2csc(NC(=O)C3=COCCO3)n2)cc1	7	20	-1	68	65*
SMILES	AF4-AF9 inh	Wnt act	rRNA inh HTS	MITF TRPM1 HTS	esBAF inh
CN(C)c1ccc(C(=O)c2ccc(N(C)C)c3ccccc23)cc1	.	.	.	-38	21
COc1ccccc1OCc1cc(C(=O)N(C)CCC2CCOCC2)no1	1	40*	0	.	54*
Nc1nonc1N/N=C/c1c(O)ccc2ccccc12	7	-4	-44	-13	.
O=C(Nc1ccc(Br)cc1Cl)c1ccc2c(=O)n3c(nc2c1)CCC3	-12	15	5	?	.
Cc1cc(C(=O)Nc2cccc3c2O[C@@H](CN(C)C(=O)Nc2ccc(C(F)(F)F)cc2)[C@@H](C)CN([C@H](C)CO)C3=O)n(C)n1	-2	.	-5	.	-4
COc1ccc(Nc2nc(N)nc(CSC(=S)N3CCCCC3C)n2)cc1 (stereo not given)	13	2	-22*	.	.
COc1ccc(C(=O)c2c[nH]c3ccccc23)cc1	.	-2	.	86*	61*
CCOc1ccc2nc(SCC3CC3(Cl)Cl)[nH]c2c1 (stereo not given)	-2	35*	-45	.	.
Cc1ccc(-c2nnc(SCc3ccccc3F)o2)cc1	.	29	.	99*	.
CCNC(=O)Oc1ccc(-c2csnn2)cc1	-8	1	33	3	.
CCc1ccc(NC(=O)CSc2nncn2-c2cccnc2)cc1	-2	9	0	94*	?
CCCCSc1nsc(NC(C)=O)n1	.	44*	.	91*	.
Cc1ccc(Nc2ccc(C(=O)O)cc2[N+](=O)[O-])cc1	-2	3	-5	-15	-2
COc1ccc(S(=O)(=O)N[C@H]2C=C[C@H](CC(=O)O)O[C@@H]2CO)cc1	-2	.	2	.	-2
COc1ccccc1-c1nc(SCC(=O)Nc2ccccc2F)n[nH]1	-1	-4	-27*	-19	-5
Cc1ccc(Cl)cc1NS(=O)(=O)c1ccc2c(c1)NC(=O)C(C)C(=O)N2 (stereo not given)	-3	2	-8	.	7
Cc1ccc(NC(=O)c2sccc2C)nc1	-1	52*	.	23	-16
CCOc1ccc(NS(=O)(=O)c2ccc(C(=O)N3CCN(c4ncccn4)CC3)cc2)cc1	0	-2	-23*	-17	.
COc1ccc(OCCn2nnc(-c3ccc(Cl)cc3)n2)cc1	.	.	.	-10	.
Cc1cc(NC(=O)CSc2nnnn2-c2ccccc2)no1	-1	-9	-2	3	.
COc1ccc(Cl)cc1NC(=O)C1CC(c2c(F)cccc2Cl)=NO1 (stereo not given)	-2	-1	-30*	.	0
C/C(=N/NC(=O)C(O)(c1ccccc1)c1ccccc1)c1ccc([N+](=O)[O-])o1	2	-1	-35*	-62	.
C/C(=N/NC(=O)c1ccccn1)c1ccc(O)cc1	-11	?	9	66	25
Cc1ccc(SCCNC(=O)/C=C/c2ccccc2Cl)cc1	-1	-2	-24*	5	-3
O=C(COc1cccc2cccnc12)N/N=C/c1ccc(O)cc1	-7	-2	-3	-18	2
N#C/C(=C\c1ccc(-c2nc3ccccc3s2)o1)C(N)=O	2	44*	6	.	.
COc1ccc(S(=O)(=O)Nc2ccc3c(c2)C(=O)N([C@@H](C)CO)C[C@@H](C)[C@@H](CN(C)S(=O)(=O)c2ccccc2)OCCCC[C@H](C)O3)cc1	-1	.	0	.	.
CCOC(=O)N1CCN(CC(=O)c2ccc3c(c2)CCN3C(C)=O)CC1	1	-1	-2	.	-5
